Rows were chosen to be rich in hits. Some 5.1% of all compounds tested hit in one or more screens of this group.
RAM inhibit = inhibitors of the yeast RAM network, primary screen, dse1pr::URA3 reporter, 5-FOA selection | S. cerevisiae dse1pr::URA3 reporter, 5-FOA growth OD615, 2 d; analog-sensitive cbk1-as2 kinase mutant strain | inhibition, % at 50 µM | 190,000 tested, 1.8% active | AID 868, 2007;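 active = inhibition above a set limit, 3 SD over mean compound inhibition, cut at about 8.4% in these data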;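 also: 0% = DMSO-only wells with no growth and 100% = 10 µM 1-NA-PP1 full growth; inhibition rescues growth on 5-FOA so higher OD means more RAM inhibition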
S1P4 ag = S1P4 receptor agonists, primary screen, cell-based. S1P4-expressing cell line, agonist reporter assay. activation, % at 4.98 µM. 220,000 tested, 0.35% active. AID 1509, 2009; in the data active = activation above about 11%;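 also: 0% = DMSO vehicle and 100% = reference agonist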
Target sequence (O95977 whole entry, looked up): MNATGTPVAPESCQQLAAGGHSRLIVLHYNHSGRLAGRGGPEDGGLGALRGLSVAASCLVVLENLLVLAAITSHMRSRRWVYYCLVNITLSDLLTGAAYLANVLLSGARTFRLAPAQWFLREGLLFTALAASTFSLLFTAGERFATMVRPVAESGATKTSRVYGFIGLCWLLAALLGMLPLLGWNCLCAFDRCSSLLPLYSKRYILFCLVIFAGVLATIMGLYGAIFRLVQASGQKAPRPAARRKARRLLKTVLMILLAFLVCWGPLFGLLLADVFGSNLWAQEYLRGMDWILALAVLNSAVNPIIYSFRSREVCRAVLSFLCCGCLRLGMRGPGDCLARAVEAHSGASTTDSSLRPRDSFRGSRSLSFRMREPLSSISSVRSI
Cl transport mod = KCC2 cotransporter modulators, thallium flux, primary screen, cell-based, HEK293 KCC2, FluoZin-2 fluorescence, MLSMR. KCC2 cells, thallium flux FluoZin-2 fluorescence. B-score of Tl+ flux slope (higher = more flux/activation; lower = inhibition) at 10 µM. 190,000 tested, 2.2% active. AID 1456, 2008;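 active = thallium flux slope and its plate-corrected score both differing from the plate sample mean at a set confidence after two filtering rounds, in either direction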;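 also: slope of fluorescence scaled to starting intensity during 10 to 20 s after thallium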
ROMK mod = ROMK potassium channel modulators, primary screen, cell-based, thallium flux, MLSMR library. ATP-sensitive inward rectifier potassium channel 1 (Homo sapiens), P48048. B-score at 10 µM. Tet-inducible ROMK, thallium flux fluorescence; actives lie on both sides. AID 1918, 2009. 130,000 tested, 2% active;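 active = signal ratio slope over the read window, or its plate-corrected B-score, at least 3 SD from the plate mean, either direction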;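 also: B-score of the F/F0 ratio slope over 7 to 12 s after thallium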
Target sequence (P48048 whole entry, looked up): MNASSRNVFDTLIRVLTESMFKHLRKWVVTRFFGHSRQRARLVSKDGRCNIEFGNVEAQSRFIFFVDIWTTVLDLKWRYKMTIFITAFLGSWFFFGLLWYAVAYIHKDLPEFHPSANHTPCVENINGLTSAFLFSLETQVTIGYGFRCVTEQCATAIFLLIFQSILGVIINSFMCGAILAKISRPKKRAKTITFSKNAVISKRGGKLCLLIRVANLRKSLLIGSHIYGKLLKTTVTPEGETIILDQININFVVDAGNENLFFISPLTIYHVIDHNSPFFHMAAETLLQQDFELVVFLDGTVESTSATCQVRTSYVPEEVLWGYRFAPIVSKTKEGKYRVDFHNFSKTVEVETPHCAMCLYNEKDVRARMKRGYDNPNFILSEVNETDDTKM
S1P3 antagonist = S1P3 receptor antagonists, primary screen, cell-based; CHO S1P3 NFAT-BLA reporter, FRET fluorescence, antagonist mode; inhibition, % at 4.98 µM; 170,000 tested, 0.27% active; AID 485, 2006;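 active = inhibition above the plate cutoff, the mean inhibition of test wells on that plate plus 3 SD, cut at about 28% in these data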;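 also: cells challenged with S1P at its EC80 of 0.8 µM; blue over green emission ratio from cleaved BLA substrate after 4 h stimulation; 0% = S1P-stimulated wells and 100% = unstimulated DMSO-only wells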
S1P4 antag = S1P4 receptor antagonists, primary screen, cell-based; Sphingosine 1-phosphate receptor 4 (Homo sapiens), O95977; S1P4-expressing cells, antagonist mode, reporter read-out; inhibition, % at 4.98 µM; 220,000 tested, 0.26% active; AID 1510, 2009; in the data active = inhibition above about 29%;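 also: 0% = wells stimulated with agonist and 100% = vehicle wells without agonist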
KCC2 sec1 = KCC2 modulators in sodium-free buffer, confirmation, cell-based, HEK293 KCC2, thallium flux, secondary assay. shares compounds with Cl transport mod. FluoZin2 fluorescence; hits give high values. normalised thallium flux (F/F0 slope) at 10 µM. 3,700 tested, 15% active. AID 1713, 2009;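 active = thallium flux slope above the same plate's solvent-only control mean plus 3 SD; inconclusive = the two replicate wells disagree; inactive = no significant difference from solvent-only control wells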
KCC2 bumet counter = thallium flux persisting under bumetanide in KCC2 cells, confirmation, counter-screen for KCC2 modulator project, cell-based, HEK293 KCC2, FluoZin2, secondary assay 3; shares compounds with Cl transport mod; HEK293-KCC2 + bumetanide/ouabain; hits give high values; normalized thallium flux at 10 µM; 3,700 tested, 49% active;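 active = thallium entry rate above the same plate's blocked-transporter control wells by more than 3 SD; inconclusive = the two repeat wells disagree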;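 also: raw slope of fluorescence over initial fluorescence between 10 and 20 s after thallium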
KCC2 sec2 = KCC2 modulators without ouabain present, confirmation, cell-based, HEK293 KCC2, thallium flux, FluoZin2, secondary assay 2. shares compounds with Cl transport mod. thallium flux FluoZin2 fluorescence; actives lie on both sides; F/F0 rise rate, 10–20 s post-thallium. normalized thallium flux at 10 µM. 3,700 tested, 23% active. AID 1715, 2009;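 active = thallium flux slope more than 3 SD above or below the plate's solvent-only control mean, mostly below; inconclusive = the two repeat wells disagreed; inactive = no significant shift from solvent-only controls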;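 also: raw slope with 0.1% DMSO as baseline and bumetanide as block control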
HEK293 Tl flux = thallium flux modulation in parental HEK cells, confirmation, counter-screen for KCC2 modulator project, cell-based, counterscreen 1. shares compounds with Cl transport mod. HEK293 parental cells, thallium flux FluoZin2, ouabain; baseline-ratio fluorescence slope, 10–20 s after thallium. thallium flux rate (normalised fluorescence) at 10 µM. 3,700 tested, 46% active. AID 1716, 2009;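 active = thallium flux rate significantly above the same plate's solvent-only control wells, beyond their mean plus 3 SD; inconclusive = the two replicate wells gave conflicting results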
KCC2 retest ouab = KCC2 inhibitors and activators, ouabain retest, confirmation, HEK-KCC2 cells | AID 1717, 2009 | raw Tl+ flux slope (below DMSO = inhibition, above = activation) at 10 µM | 3,700 tested, 48% active | shares compounds with Cl transport mod | HEK293-KCC2, thallium flux FluoZin2 fluorescence; bidirectional: low = inhibitor, high = activator;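 active = thallium flux slope beyond 3 SD from same-plate DMSO control mean in most replicates, usually higher, sometimes lower; inconclusive = repeat tests gave conflicting results; inactive = no significant difference from controls in most replicates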;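 also: slope of initial-normalized fluorescence between seconds 10 and 20 after thallium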
HEK293 Tl flux2 = native HEK Tl+ uptake effects, second counter-screen – HEK cells, counterscreen 2, counter-screen for KCC2 modulator project, confirmation; shares compounds with Cl transport mod; HEK293 parental, thallium flux FluoZin-2 fluorescence slope; thallium flux slope at 10 µM; 3,700 tested, 33% active; AID 1718, 2009;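 active = thallium flux slope above the same plate's solvent-control mean plus 3 SD in both duplicate wells; inconclusive = duplicate wells that disagreed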;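 also: run without ouabain in cells lacking the KCC2 cotransporter; slope of fluorescence scaled to its starting value between 10 and 20 s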
* = called active by the depositor; ? = inconclusive; . = no result given.

SMILES | RAM inhibit | S1P4 ag | Cl transport mod | ROMK mod | S1P3 antagonist | S1P4 antag | KCC2 sec1 | KCC2 bumet counter | KCC2 sec2 | HEK293 Tl flux | KCC2 retest ouab | HEK293 Tl flux2
Cc1nn(-c2ccccc2)nc1C(=O)Oc1cc(C(F)(F)F)nn1-c1ccccc1 | . | -0.5 | 0.0541 | . | -6.2 | 1.2 | . | . | . | . | . | .
CN1C(C(=O)NCCc2cccs2)CC2Cn3c(nc4cc5ccccc5cc43)C21 (stereo unspecified) | . | . | -2.82* | . | . | . | 0.00682 | 0.00669 | 0.0333 | 0.00797 | 0.0243 | 0.0106
Cc1c(NC(=O)c2ncn[nH]2)cccc1-c1nc2ccccc2s1 | 1.5 | 0.7 | -0.468 | . | 5.5 | -0.9 | . | . | . | . | . | .
COc1cc(NS(=O)(=O)c2ccc(C)cc2)c2ncccc2c1 | 0.0 | 0.6 | 49.4* | . | 11.0 | 9.1 | 0.0277* | 0.0926* | 0.0353 | ? | 0.0624* | ?
COc1cc(C(=O)N/N=C(\C)Cc2ccccc2)cc(OC)c1OC | 1.2 | 0.8 | 0.127 | 0.037 | 13.2 | 14.1 | . | . | . | . | . | .
O=C(Nc1ccc(O)cc1)/C(=C\c1ccncc1)NC(=O)c1ccccc1 | 1.1 | -0.2 | -0.605 | 0.922 | -9.9 | -8.9 | . | . | . | . | . | .
Cc1cc(C)nc(N2CCCC(C(=O)NCc3ccccc3)C2)n1 (stereo unspecified) | 0.4 | 1.0 | -0.467 | 0.182 | . | 1.3 | . | . | . | . | . | .
Cc1ccsc1C(=O)OCc1nc2ccccc2c(=O)[nH]1 | 1.4 | 1.6 | . | 0.0512 | . | 0.6 | 0.00991 | 0.00708 | 0.035 | 0.00786 | 0.02 | ?
CCCCCCCCC(=O)N/N=C/c1cccc(Br)c1 | 4.2 | 0.3 | 5.49* | -0.266 | . | -4.4 | 0.00722 | ? | 0.0309 | 0.00792 | 0.0193 | 0.0104
CCCOc1ccc(/C(O)=C2/C(=O)C(=O)N(CCN(CC)CC)C2c2ccncc2)cc1 (stereo unspecified) | . | . | . | . | -0.8 | . | . | . | . | . | . | .
CC1COC(C)(CC(=O)NN2C(=O)c3ccccc3C2=O)O1 (stereo unspecified) | 0.5 | 1.6 | -0.529 | 0.868 | -11.5 | -2.3 | . | . | . | . | . | .
S=c1nc[nH]c2c1sc1nc(N3CCOCC3)c3c(c12)CCCC3 | 5.0 | 0.6 | 67.4* | 0.717 | -9.8 | -13.5 | 0.00943* | 0.0893* | 0.0689* | 0.0817* | 0.0739* | 0.0624*
CCOC(=O)CSC1=C(C#N)C(c2ccc(F)cc2)C(C(C)=O)=C(C)N1 (stereo unspecified) | 3.4 | 2.8 | -1.2 | -0.162 | 29.9 | -2.4 | . | . | . | . | . | .
Cc1ccc(S(=O)(=O)N2CC(O)CC2C(=O)OCC(=O)c2ccccc2Cl)cc1C (stereo unspecified) | 1.3 | -1.1 | -4.15* | . | -13.0 | -16.1 | ? | 0.00437 | 0.0349 | 0.00386 | 0.0155* | 0.0111
O=C(Nc1ccc2c(c1)OCO2)OCc1ccccc1 | 1.4 | 1.9 | -0.759 | . | 12.8 | 5.8 | . | . | . | . | . | .
COc1cc(OC)nc(Oc2ccccc2C(=O)Oc2ccc(Cl)cc2)n1 | 7.1 | 0.3 | -1.25 | . | . | 0.7 | . | . | . | . | . | .
NC(=S)Nc1ccc(C(F)(F)F)cc1Cl | . | 1.7 | 0.0421 | . | 5.3 | -7.8 | . | . | . | . | . | .
CC(=O)N1CC=CC1(C)C(=O)O (stereo unspecified) | 1.8 | 1.2 | 0.393 | -0.822 | 0.7 | 6.8 | . | . | . | . | . | .
CCCN(C(=O)CSc1cc(-c2ccccc2)c2ccc(OC)cc2n1)C1CCS(=O)(=O)C1 (stereo unspecified) | 3.3 | -1.1 | -0.0684 | . | -19.1 | 9.4 | . | . | . | . | . | .
CNC(=O)/C(C#N)=C/c1cn(CC(=O)OC)c2ccccc12 | . | -0.9 | 0.179 | . | -4.5 | 8.6 | . | . | . | . | . | .
O=Cc1cccn1-c1ccc(O)cc1 | 0.4 | -0.2 | 0.241 | 0.735 | -4.1 | -0.6 | . | . | . | . | . | .
CC1CC(=O)Nc2ccccc2N1C(=O)CN1CCN(c2ccccc2)CC1 (stereo unspecified) | 1.4 | -0.1 | 0.735 | 1.24 | -21.0 | -1.9 | . | . | . | . | . | .
CCOC(=O)C1=C(C)OC(N)=C(C#N)C1c1cccc(C)c1 (stereo unspecified) | -0.5 | 0.5 | -0.835 | 0.0636 | 2.6 | -6.4 | . | . | . | . | . | .
Cc1cc(C)nc(SCC(=O)Nc2nc(-c3ccccc3)c(-c3ccccc3)o2)n1 | 5.0 | -0.5 | -1.42 | . | 11.6 | 2.0 | . | . | . | . | . | .
CN1CCN(S(=O)(=O)c2ccc(-c3ccc(Cl)cc3)cc2)CC1 | 0.1 | -1.4 | . | . | -4.7 | -10.9 | 0.00663 | 0.00594 | 0.0319 | 0.00706 | 0.0173* | 0.00963
O=C(CSc1ncnc2c(-c3ccc(Cl)cc3)nsc12)c1ccccc1 | 6.0 | 0.9 | . | 0.0183 | . | -0.9 | 0.0135* | 0.028* | 0.029 | 0.0182* | ? | 0.0105*
O=C(NC(=S)Nc1cccc2cccnc12)c1cccs1 | 3.5 | -2.8 | 2.83* | 1.07 | -0.9 | 0.4 | 0.00759 | 0.00959* | 0.0319 | ? | ? | 0.00979
O=c1nc(-c2ccccc2)c2ccccc2[nH]1 | 3.1 | 1.0 | -0.46 | . | 5.5 | -2.1 | . | . | . | . | . | .
CN(C)S(=O)(=O)c1ccc(C(=O)Nc2ccccc2C(=O)O)cc1 | 1.7 | 1.7 | -4.13* | 0.367 | -22.4 | -14.6 | 0.00943 | 0.00547 | 0.0292 | 0.00719 | 0.022 | ?

High-throughput results from PubChem.
